Bioassay records deposited in PubChem by National Center for Advancing Translational Sciences (NCATS).
In the library only some 10% were active in any assay of this set; here they are far more common.
NPR1 antag = antagonists of human natriuretic peptide receptor Npr1 | P16066 | HEK293 hNpr1 GloSensor cGMP, ANP-stimulated luminescence | Potency, µM (series often up to 46.3 µM), usual class: inhibitors | 1.6% of 76,000 active | AID 1347048; calls by dose curve; note: nearly all actives have a fitted effect of over 60% in size
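HEK293 cells stably expressing human Npr1 and cGMP GloSensor pGS-40F, loaded 2 h with 2% GloSensor reagent, given compound 30 min at room temperature. Luminescence read before and 20 min after 0.1 nM hNppA.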
GPT2 inh = GPT2 alanine aminotransferase inhibition | Q8TD30 | Recombinant GPT2, coupled pyruvate oxidase/HRP Amplex Red fluorescence | Potency, µM (doses to about 57.7 µM), usual class: inhibitors | 0.25% of 100,000 active; note: nearly all actives have a fitted effect of over 60% in size
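Fluorescence of coupled pyruvate oxidase/HRP/Amplex Red system (50uM Amplex, 30 min, dark) reports pyruvate formed by GPT2. Enzyme reaction: 10ng/uL GPT2, 2mM L-alanine, 250uM a-KG, 30 min room temperature, pH 7.5; 50uM AOA control.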
HEK cytotox = cytotoxic compounds in HEK 293 cells; AID 1345083; 6.6% of 94,000 active; HEK 293 viability, ATP luminescence (CellTiter-Glo), 48-72 h; Potency, µM (doses to about 115 µM), hits mostly inhibitors; note: nearly all actives have a fitted effect of over 60% in size
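HEK 293 seeded at 250 cells/well receive compound via pintool. After 48 or 72 hr at 37 degree Celsius, 5% CO2 and 95% humidity, CellTiter-Glo is dispensed and luminescence read following 10 min at room temperature.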
Luciferase inh = blocks purified firefly luciferase enzyme activity | P08659 | purified P. pyralis luciferase, luminescence, biochemical | Potency, µM (series often up to 115 µM), hits mostly inhibitors | 2.5% of 76,000 active | AID 1347043; note: nearly all actives have a fitted effect of over 65% in size
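Biochemical qHTS: compound (6-point titration) added to 10uM D-luciferin plus 10uM ATP in Tris acetate pH 7.5 buffer with Mg, Tween-20 and BSA, then purified enzyme at 10nM; light output imaged.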
3T3 cytotox = kills NIH 3T3 cells. NIH 3T3 viability, CellTiter-Glo ATP luminescence, 48-72 h. Potency, µM (highest dose often 96.7 µM), actives largely listed as inhibitors. 4.3% of 94,000 active. AID 1345082; note: nearly all actives have a fitted effect of over 55% in size
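Viability of NIH 3T3 cells after 48 or 72 hr compound treatment at 37 °C was assessed by CellTiter-Glo, with luminescence imaged following a 10 min room-temperature step.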
Large screens that a line does not name were inactive. Unless noted, calls come from the whole dose curve; as a rule, active = well fitted curve in the direction sought with a large enough effect; inconclusive = small, poorly fitted or top-dose-only effect, or another doubt; inactive = no such curve, though single readings can be large; an effect the other way counts as inactive or inconclusive.

COCCNC(=O)C1(C)CN(Cc2ccccc2)Cc2ccc(Nc3ccccc3)nc21 (stereo unspecified)	HEK cytotox inconclusive, 3T3 cytotox inconclusive
CN1CC(=O)N(C2CCNC2)Cc2c(NCC3CC3)ncnc21 (stereo unspecified)	GPT2 inh inconclusive (no result: NPR1 antag, Luciferase inh)
Cn1ccc(C(=O)N2CC(CNc3ccccc3)C3(C2)CN(c2ccccc2)C3)n1 (stereo unspecified)	NPR1 antag inconclusive, GPT2 inh inconclusive, HEK cytotox 63.1µM, 3T3 cytotox inconclusive
CC1Oc2ccc(NS(=O)(=O)c3ccc(F)cc3)cc2CN(Cc2ccc(F)cc2)C1=O (stereo unspecified)	HEK cytotox 45µM, 3T3 cytotox inconclusive
Cc1ccccc1CN1Cc2nc(Nc3ccccc3)ccc2OCC1=O	HEK cytotox 71µM, 3T3 cytotox inconclusive
COc1ccccc1CC(=O)N1CCCc2ncc(C(=O)Nc3cccc(C(F)(F)F)c3)cc21	GPT2 inh inconclusive, HEK cytotox 50.1µM, 3T3 cytotox inconclusive
COc1ncc(-c2n[nH]c3c2CC(=O)N(Cc2ccccc2)C3)cn1	HEK cytotox inconclusive, 3T3 cytotox 25µM
CC(C)(C)CC(=O)N1CCC(C(NC(=O)c2ccccc2)C(=O)NCc2ccco2)CC1 (stereo unspecified)	HEK cytotox inconclusive
CCOc1cc(=O)n2c(c1C(=O)NCc1ccccn1)CCCCC2	3T3 cytotox inconclusive
CC(=O)Nc1cccc(-c2n[nH]c3c2CC(=O)N(Cc2ccccc2)C3)c1	HEK cytotox 100µM, 3T3 cytotox inconclusive
CCCCCNC(=O)C1CCCN1Cc1ccc(-c2cccc(OC)c2)cc1 (stereo unspecified)	HEK cytotox 22.4µM, 3T3 cytotox 39.8µM (no result: NPR1 antag, Luciferase inh)
CC(=O)NC1CCCN(Cc2cccc(-c3ccc(C)c(Cl)c3)c2)C1 (stereo unspecified)	HEK cytotox 20µM, 3T3 cytotox 35.5µM (no result: NPR1 antag, Luciferase inh)
O=[S+]([O-])(c1ccccc1)N1CCN(Cc2ccccc2-c2ccccc2F)CC1	HEK cytotox 22µM, 3T3 cytotox inconclusive (no result: NPR1 antag, Luciferase inh)
OC(c1cccc(C(F)(F)F)c1)c1nc(Nc2cccnc2)n[nH]1 (stereo unspecified)	HEK cytotox inconclusive
CCOc1cccc(-c2nc(C(=O)NCc3ccccc3)cs2)c1	NPR1 antag inconclusive, HEK cytotox inconclusive, 3T3 cytotox inconclusive
CCOc1ccc(NC(=O)c2ccc3c(c2)N(C)C2CCCCCN2C3=O)cc1 (stereo unspecified)	HEK cytotox inconclusive, Luciferase inh inconclusive, 3T3 cytotox inconclusive
c1ccc(-c2noc(-c3ccccc3OC3CNC3)n2)cc1	NPR1 antag inconclusive, HEK cytotox inconclusive, Luciferase inh 22µM, 3T3 cytotox 28µM
Cc1cc(=O)oc2cc(NC(=O)[C@H](CCC(=O)O)NC(=O)[C@H](CC(C)C)NC(=O)[C@H](CC(C)C)NC(=O)OCc3ccccc3)ccc12	none (no result: NPR1 antag, HEK cytotox, Luciferase inh, 3T3 cytotox)
CC(C)c1ccc(CN2CCc3ncc(C(=O)Nc4ccccc4)n3CC2)cc1	HEK cytotox 32µM, 3T3 cytotox 28µM
Cc1ccc(CN2CCN(c3nc(C)ccc3C#N)CC2CCO)cc1 (stereo unspecified)	HEK cytotox inconclusive
O=C(NC1CCCCC1)N1CCCCCC1CN1CCCC1 (stereo unspecified)	none
O=C(O)Cn1ccc2cc(OCC3CCN(C(=O)Cc4ccccc4)CC3)cnc21	3T3 cytotox 100µM
O=C1Cc2c(-c3ccccc3)n[nH]c2CN1CCc1ccncc1	3T3 cytotox inconclusive
O=C1Nc2ccccc2CC12CCN(Cc1ccc(F)cc1)C2 (stereo unspecified)	HEK cytotox 71µM
CCOc1ccc(CN2C[C@@H]3C(=O)N(CCN4CCc5ccccc5C4)C(=O)[C@@H]3C2)cc1	GPT2 inh inconclusive, HEK cytotox inconclusive, 3T3 cytotox inconclusive
Fc1cccc(-c2cnc(Nc3cncnc3)c3c2CCO3)c1	HEK cytotox inconclusive
CSc1cccc(NC(=O)O[C@@H]2CC[C@]3(C)C(CC[C@@H](O)[C@H]3CC(=O)N3CCC(C)CC3)[C@]2(C)CO)c1 (stereo partly specified)	HEK cytotox inconclusive, 3T3 cytotox inconclusive
Cn1cc2c3c(cccc31)CN(C(=O)CC(C)(C)C)CC2	none
CS(=O)(=O)c1ccc(CC(=O)N[C@H](c2ccccn2)C2CC(O)C2)cc1 (stereo partly specified)	GPT2 inh inconclusive
O=C(N[C@H]1CCN2C(=O)c3cc(-c4ccccc4F)ccc3NC(=O)[C@@H]2C1)c1ccc(F)c(Cl)c1	NPR1 antag inconclusive, HEK cytotox 10µM, 3T3 cytotox 10µM
COc1ccc(-c2n[nH]c3c2CC(=O)N(CC2CCOCC2)C3)cc1F	HEK cytotox inconclusive, 3T3 cytotox inconclusive
O=C(Nc1ccccc1)Nc1ccc([C@@H](O)[C@H]2COCC(=O)N2Cc2ccc(F)cc2)cc1	HEK cytotox 79µM, Luciferase inh inconclusive, 3T3 cytotox inconclusive
O=C(Nc1ccccc1)N[C@H]1CO[C@H]2[C@@H]1OC[C@@H]2Nc1nccc(-c2cccs2)n1	HEK cytotox 63µM, Luciferase inh inconclusive, 3T3 cytotox inconclusive
CN(C)c1ccc(CN2CCC3(C2)C(=O)N(C)c2ccccc23)cc1 (stereo unspecified)	HEK cytotox 79µM, 3T3 cytotox inconclusive
COc1cccc(-c2c(C(=O)NCc3ccc(F)cc3)nc3sccn23)c1	HEK cytotox inconclusive, 3T3 cytotox inconclusive (no result: NPR1 antag, Luciferase inh)
COCCN1Cc2ccc(NCc3ccccc3)nc2C(C)(C(=O)NC2CCOCC2)C1 (stereo unspecified)	GPT2 inh inconclusive, HEK cytotox inconclusive, 3T3 cytotox inconclusive
CC(=O)N1CCC(Cc2noc(C3CC3)n2)C1 (stereo unspecified)	none
COc1ccc(CN2Cc3[nH]nc(-c4ccc(C(=O)N5CCOCC5)cc4)c3CC2=O)cc1	HEK cytotox 79µM
COc1ccc(CNC(=O)c2ccc(-c3ccc(N4CCSCC4)nc3)cc2)cc1OC	NPR1 antag 10µM, HEK cytotox inconclusive, Luciferase inh inconclusive, 3T3 cytotox inconclusive
O=C(Nc1ccccc1)[C@@H]1C[C@@H](c2cccc(C(F)(F)F)c2)N(CC2CCOCC2)C1	NPR1 antag inconclusive, GPT2 inh inconclusive, HEK cytotox 56.2µM, 3T3 cytotox inconclusive
CC(=O)Nc1cccc(-c2n[nH]c3c2CC(=O)N(CCOc2ccccc2)C3)c1	HEK cytotox inconclusive, 3T3 cytotox 35µM
COCCn1c(=O)c2c(n1Cc1ccccc1)CN(C(=O)c1ccc(Oc3ccccc3)cc1)CC2	HEK cytotox inconclusive, 3T3 cytotox inconclusive
CN1CCc2cc(Cl)c(O)cc2[C@@H](c2cccc3c2OCC3)C1	none (no result: NPR1 antag, HEK cytotox, Luciferase inh, 3T3 cytotox)
O=C(c1ccncn1)N1CCC(Oc2cnc3c(ccn3-c3cncnc3)c2)CC1	HEK cytotox inconclusive
COc1ccc2cc(C(=O)NCC(=O)N3CCCCCCNC(=O)CC3c3ccccc3)[nH]c2c1 (stereo unspecified)	HEK cytotox inconclusive
O=C(Nc1cccc(-c2ccc(N3CCCC3)nn2)c1)Nc1cc(F)ccc1F	NPR1 antag inconclusive, GPT2 inh inconclusive, HEK cytotox inconclusive, Luciferase inh 5µM, 3T3 cytotox inconclusive
CCOC(=O)C(C)N1CCOc2c(O)cc(-c3cccc(Cl)c3)cc2C1 (stereo unspecified)	NPR1 antag inconclusive, HEK cytotox 45µM, 3T3 cytotox inconclusive
COCCNC(=O)c1cn2ccnc(-c3ccc(OC)cc3)c2n1	none
COc1ccc(-c2noc(CC3CCN(C(=O)c4cc(OC)cc(OC)c4)CC3)n2)cc1	NPR1 antag inconclusive, HEK cytotox 35µM, 3T3 cytotox inconclusive
